Hit rate of the full screen: of about 5,500 compounds, about 2,000 (36%) were called active. Inconclusive results (about 18%) are left out. Some of the results follow. Values without a mark were called inactive. Cut-off read from the data, not from the text of the source: active = normalized growth mostly below about 0.91 (no sharp cut-off); inconclusive = no clear call, values can overlap the other calls; inactive = mostly above about 0.92.
Assay: chemical genetic growth profiling, strain panel (AID 1159580);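 note: tested at 20 µM; growth read once vehicle control cultures reached saturation at 30 °C; 1 = growth at the plate median or of vehicle wells; lower values mean less growth of the strain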
Conditions: S. cerevisiae deletion strains, growth OD

What does the source list for `O=c1[nH]c2ccccc2n1CCCN1CCN(C(c2ccccc2)c2ccccc2)CC1`?
normalized growth (locus YAL040C, strain CLN3, hits give low values): 1.02; normalized growth (locus YCL061C, strain MRC1 (second series), hits give low values): 1; normalized growth (locus YDR150W, strain NUM1, hits give low values): 1.01; normalized growth (locus YDR363W, strain ESC2, hits give low values): 1.01; normalized growth (locus YER002W, strain NOP16, hits give low values): 1.07; normalized growth (locus YGR078C, strain PAC10, hits give low values): 1.02; normalized growth (locus YJR075W, strain HOC1, hits give low values): 1; normalized growth (locus YMR307W, strain GAS1, hits give low values): 1.03; normalized growth (locus YNL128W, strain TEP1, hits give low values): 1.19 [resistant] (active); normalized growth (locus YNL175C, strain NOP13, hits give low values): 1.04; normalized growth (locus YNL197C, strain WHI3, hits give low values): 1.04; normalized growth (locus YNL224C, strain SQS1, hits give low values): 1.04; normalized growth (locus YNL322C, strain KRE1, hits give low values): 1.01; normalized growth (locus YOR083W, strain WHI5 (second series), hits give low values): 0.92; normalized growth (locus YPL055C, strain LGE1, hits give low values): 1.02; normalized growth (locus YPL241C, strain CIN2, hits give low values): 1

Reference: PubChem BioAssay AID1159580 (chemical genetic matrix, 2015)
